# Experimental data as given in PubChem BioAssay (Tox21).
# Where “and” joins values, the source holds several entries; their conditions need not be identical. Equal values may be shown once. Inconclusive results are not listed. A call without a number means that no potency is given here. More than one record can exist for a structure, and the calls need not agree. Calls of active or inactive are those of the source. Calls come from the whole dose curve; as a rule, active = well fitted curve in the direction sought with a large enough effect in the repeat runs; inconclusive = weak or mixed curves; inactive = no such curve, though single readings can be large; an effect the other way counts as inactive or inconclusive.
# Experiments:
# [1] = qHTS RealTime-Glo MT Cell Viability Assay in HepG2 cells - 40 hour (AID 1224870); note: nearly all actives have a fitted effect of over 50% in size; note: potency is the fitted concentration of half-maximal effect
# Outline: (§1)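 Real-time viability: cells seeded at 600 per well together with NanoLuc and cell-permeant prosubstrate, compounds added after 5 h incubation. Luminescence tracked at 0, 8, 16, 24, 32 and 40 h of exposure.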
# [2] = A CellTox Green Cytotoxicity Assay to monitor cytotoxicity in HEK293 cells - 40 hour (AID 1224871); note: nearly all actives have a fitted effect of over 45% in size; note: potency is the fitted concentration of half-maximal effect
# Outline: (§2)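 Nonlytic real-time cytotoxicity: HEK293 + CellTox Green reagent plated, 5 h preincubation, pintool compound addition (23 nL in DMSO), 37 C for 40 h, fluorescence measured at successive time points.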
# [3] = qHTS RealTime-Glo MT Cell Viability Assay in HEK293 cells - 16 hour (AID 1224872); note: nearly all actives have a fitted effect of over 50% in size; note: potency is the fitted concentration of half-maximal effect
# Outline: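 Luminescence generated by NanoLuc from substrate produced by living HEK293 cells served as the viability signal. Each value reflects the reading at its stated time point during continuous 40 h compound exposure at 37 C.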
# [4] = qHTS RealTime-Glo MT Cell Viability Assay in HepG2 cells - 8 hour (AID 1224873); note: nearly all actives have a fitted effect of over 55% in size; note: potency is the fitted concentration of half-maximal effect
# Outline: as §1
# [5] = qHTS RealTime-Glo MT Cell Viability Assay in HEK293 cells - 40 hour (AID 1224874); conditions: RealTime-Glo luminescence; max response: stronger effect = lower value; note: nearly all actives have a fitted effect of over 50% in size; note: potency is the fitted concentration of half-maximal effect
# Outline: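 Cells were seeded together with NanoLuc luciferase and a prosubstrate that viable cells reduce to a luciferase substrate. After a 5 h incubation at 37 C/5% CO2, compounds were added and luminescence was measured repeatedly during 40 h of treatment.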
# [6] = A CellTox Green Cytotoxicity Assay to monitor cytotoxicity in HEK293 cells - 24 hour (AID 1224875); note: series mostly up to about 77 µM; nearly all actives have a fitted effect of over 45% in size
# Outline: as §2
# [7] = A CellTox Green Cytotoxicity Assay to monitor cytotoxicity in HepG2 cells - 16 hour (AID 1224876); note: nearly all actives have a fitted effect of over 45% in size; note: potency is the fitted concentration of half-maximal effect
# Outline: (§3)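 Read-out is fluorescence of a cyanine dye excluded from live cells that stains DNA of dead HepG2 cells, with signal proportional to cytotoxicity. Plates were read at 0, 8, 16, 24, 32 and 40 h after compound addition.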
# [8] = qHTS RealTime-Glo MT Cell Viability Assay in HepG2 cells - 32 hour (AID 1224877); note: nearly all actives have a fitted effect of over 55% in size; note: potency is the fitted concentration of half-maximal effect
# Outline: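 Tox21 10K library screened in qHTS format on HepG2 cells carrying RealTime-Glo reagents. Compounds were added after a 5 h preincubation, and the luminescent signal from continuous culture was measured repeatedly during 40 h treatment.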
# [9] = A CellTox Green Cytotoxicity Assay to monitor cytotoxicity in HepG2 cells - 24 hour (AID 1224878); note: nearly all actives have a fitted effect of over 45% in size; note: potency is the fitted concentration of half-maximal effect
# Outline: as §3
# [10] = A CellTox Green Cytotoxicity Assay to monitor cytotoxicity in HepG2 cells - 40 hour (AID 1224879); note: nearly all actives have a fitted effect of over 40% in size; note: potency is the fitted concentration of half-maximal effect
# Outline: as §3
Compound,Potency [1],Potency [2],Potency [3],Potency [4],max response [5],Potency [6],Potency [7],Potency [8],Potency [9],Potency [10],Potency [5]
O=[N+]([O-])C(CO)(CO)CO,inactive,inactive,inactive,inactive,10.8% (inactive),inactive,inactive,inactive,inactive,inactive,–
c1ccc2ccccc2c1,inactive,inactive,inactive,inactive,0.777% (inactive) and 7.95% (inactive),inactive,inactive,inactive,inactive,inactive,–
CS(=O)(=O)Nc1ccc([N+](=O)[O-])cc1Oc1ccccc1,inactive,inactive,inactive,inactive,-6.51% (inactive) and 1.07% (inactive),inactive,inactive,inactive,inactive,inactive,–
O=[N+]([O-])c1cccc(Cl)c1,inactive,inactive,inactive,inactive,7.7% (inactive),inactive,inactive,inactive,inactive,inactive,–
COC(=O)c1ccc(C(=O)OC)cc1,inactive,15.7 µM (active) and inactive,35.1 µM (active) and inactive,inactive,0.23% (inactive),inactive,inactive,inactive,22.2 µM (active) and inactive,22.2 µM (active) and inactive,35.1 µM (active)
CC1COc2ccccc2N1C(=O)C(Cl)Cl (centres undefined),inactive,inactive,inactive,inactive,-21% (inactive),inactive,inactive,inactive,inactive,inactive,–
O=S(=O)(O)CCS,inactive,inactive,inactive,inactive,0.917% (inactive) and -2.58% (inactive),inactive,inactive,inactive,inactive,inactive,–
CCCCC(CC)COC(C)=O (centres undefined),inactive,inactive,inactive,inactive,1.23% (inactive) and 1.38% (inactive),inactive,inactive,inactive,inactive,inactive,–
C/C=C(C)/C=C/C=C(C)C,inactive,inactive,inactive,inactive,-28.6% (inactive) and 16.8% (inactive),inactive,inactive,inactive,inactive,inactive,–
CN(C)c1cccc(O)c1,inactive,inactive,inactive,inactive,-0.0652% (inactive) and -21.5% (inactive),inactive,inactive,inactive,inactive,inactive,–
Cc1cc(Cc2ccc(N)c(C)c2)ccc1N,inactive,inactive,inactive,inactive,-20.5% (inactive) and -29% (inactive),inactive,inactive,inactive,inactive,inactive,–
CC1=CC[C@H]2C[C@@H]1C2(C)C,inactive,inactive,inactive,inactive,0.867% (inactive) and -1.12% (inactive),inactive,inactive,inactive,inactive,inactive,–
O=C1N=C(O)CN1/N=C/c1ccc(-c2ccc([N+](=O)[O-])cc2)o1,inactive,inactive,inactive,inactive,-2.04% (inactive),inactive,inactive,inactive,inactive,inactive,–
CCC(C)C=O (centres undefined),inactive,inactive,inactive and 6.92 µM (active),inactive,-3.52% (inactive),inactive,inactive,inactive,inactive and 21.9 µM (active),inactive,3.09 µM (active)
CCCCCCC(C)(C)S,inactive,inactive,inactive,inactive,2.32% (inactive) and -0.908% (inactive),inactive,inactive,inactive,inactive,inactive,–
O=S(=O)(Oc1ccc(Cl)cc1Cl)c1ccccc1,inactive,inactive,inactive,inactive,-21.1% (inactive),inactive,inactive,inactive,inactive,inactive,14 µM (active)
CCCCCCCCCCCCN,inactive and 34.7 µM (active),inactive and 49 µM (active),inactive and 38.9 µM (active),inactive and 21.9 µM (active),3.89% (inactive) and -9.66% (inactive),–,inactive and 19.5 µM (active),inactive and 24.5 µM (active),inactive and 19.5 µM (active),inactive and 21.9 µM (active),43.6 µM (active)
c1ccc2[nH]cnc2c1,inactive,inactive,inactive,inactive,-5.47% (inactive) and 1.04% (inactive),inactive,inactive,inactive,inactive,inactive,–
CCc1ccc(O)cc1,inactive,inactive,inactive,inactive,3.14% (inactive) and 3.17% (inactive),inactive,inactive,inactive,inactive,inactive,–

Compound,Potency [1],Potency [2],Potency [3],Potency [4],max response [5],Potency [6],Potency [7],Potency [8],Potency [9],Potency [10],Potency [5]
CCC(=O)O,inactive,inactive,inactive,inactive,12.8% (inactive) and 8.4% (inactive) and 13% (inactive),inactive,inactive,inactive,inactive,inactive,–
NCCc1ccc(O)c(O)c1,inactive,inactive,inactive,inactive,-0.912% (inactive) and 5.76% (inactive),inactive,inactive,inactive,inactive,inactive,–
CC(=O)CCc1ccccc1,inactive,inactive,inactive,inactive,1.52% (inactive) and -3.07% (inactive),inactive,inactive,inactive,inactive,inactive,–
OC[C@@H](O)[C@@H](O)[C@H](O)[C@@H](O)CO,inactive,inactive,inactive,inactive,-13% (inactive) and 0.936% (inactive),inactive,inactive,inactive,inactive,inactive,–
OCC1CCCO1 (centres undefined),inactive,inactive,inactive,inactive,1.79% (inactive) and -10.7% (inactive),inactive,inactive,inactive,inactive,inactive,–
Oc1ccc(OCc2ccccc2)cc1,inactive,inactive,957 nM (active) and inactive,inactive,-10.3% (inactive),inactive,inactive,inactive,inactive,inactive,1.2 µM (active)
CC(C)n1c(/C=C/[C@@H](O)C[C@@H](O)CC(=O)O)c(-c2ccc(F)cc2)c2ccccc21,inactive,inactive,inactive,inactive,-22.2% (inactive) and 0.258% (inactive),inactive,inactive,inactive,6.17 µM (active) and 10.7 µM (active),4.36 µM (active) and 9.52 µM (active),–
Cc1ccc(N)c(S(=O)(=O)O)c1,inactive,inactive,inactive,inactive,-4.11% (inactive) and 2.65% (inactive),inactive,inactive,inactive,inactive,inactive,–
Nc1cc(-c2ccncc2)c[nH]c1=O,inactive,inactive,inactive,inactive,-8.6% (inactive) and 7.61% (inactive),inactive,inactive,inactive,inactive,inactive,–
CCc1ccccc1O,inactive,54.7 µM (active) and inactive,inactive,inactive,-2.02% (inactive),inactive,inactive,inactive,inactive,inactive,–
CCCCC(CC)COC(=O)CCCCCCCC(=O)OCC(CC)CCCC (centres undefined),inactive,49 µM (active) and inactive,24.5 µM (active) and inactive,inactive,4.32% (inactive),–,49 µM (active),inactive,49 µM (active),43.6 µM (active),4.9 µM (active)
CCCCC/C=C\C/C=C\CCCCCCCC(=O)OC,inactive,inactive and 54.9 µM (active),inactive,inactive,3.92% (inactive) and -0.83% (inactive),inactive,inactive,inactive,inactive,inactive,–
CC(C)Cc1ccccc1,inactive,inactive,inactive,inactive,14.2% (inactive) and -0.413% (inactive),inactive,inactive,inactive,inactive,inactive,–
O=C(Oc1ccccc1)c1ccc(O)cc1,inactive,inactive,inactive,inactive,-21.6% (inactive) and -15.5% (inactive),inactive,inactive,inactive,inactive,inactive,–
COC(=O)Nc1nc2ccc(Sc3ccccc3)cc2[nH]1,inactive,21.3 µM (active),1.38 µM (active) and 1.9 µM (active),inactive,–,inactive,inactive,inactive,inactive and 10.7 µM (active),1.55 µM (active) and 848 nM (active),616 nM (active) and 848 nM (active)
CC(C)(C)C(=O)C1C(=O)c2ccccc2C1=O,inactive,inactive,inactive,inactive,-29.9% (inactive) and -11.1% (inactive),inactive,inactive,inactive,inactive,54.4 µM (active) and inactive,–
OCC#CCO,inactive,inactive,inactive,inactive,0.572% (inactive) and 1.12% (inactive),inactive,inactive,inactive,inactive,inactive,–
Nc1nc2ncc(CNc3ccc(C(=O)N[C@@H](CCC(=O)O)C(=O)O)cc3)nc2c(=O)[nH]1,inactive,inactive,inactive,inactive,21.4% (inactive) and 0.94% (inactive),inactive,inactive,inactive,inactive,inactive,–
